Assay results published in PubChem BioAssay AID1159580 (chemical genetic matrix, 2015).
In all, about 5,500 compounds went through this assay and about 2,000 (36%) were called active. Inconclusive results (about 18%) are left out. No stated cut-off is given here; in the data, active means normalized growth mostly below about 0.91 (no sharp cut-off); inconclusive means no clear call, values can overlap the other calls; inactive means mostly above about 0.92. Some of the results follow.

Test: chemical genetic growth profiling, strain panel (AID 1159580);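 further: tested at 20 µM; growth read once vehicle control cultures reached saturation at 30 °C; 1 = growth at the plate median or of vehicle wells; lower values mean less growth of the strain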
Conditions: growth OD
[1] = S. cerevisiae deletion strains, locus YDL101C, strain DUN1, hits give low values
[2] = S. cerevisiae deletion strains, locus YHR030C, strain SLT2, hits give low values
[3] = S. cerevisiae deletion strains, locus YAL013W, strain DEP1, hits give low values
[4] = S. cerevisiae deletion strains, locus YDR150W, strain NUM1, hits give low values
[5] = S. cerevisiae deletion strains, locus YGR078C, strain PAC10, hits give low values
[6] = S. cerevisiae deletion strains, locus YPL241C, strain CIN2, hits give low values

Measured: normalized growth

Cn1nc(-c2ccccc2)c(O)c(N=Nc2ccccc2)c1=O
inactive: S. cerevisiae deletion strains, locus YAR019C, strain CDC15, hits give low values 0.964 | S. cerevisiae deletion strains, locus YBL105C, strain PKC1, hits give low values 0.972 | S. cerevisiae deletion strains, locus YBR135W, strain CKS1, hits give low values 0.957 | S. cerevisiae deletion strains, locus YBR136W, strain MEC1, hits give low values 0.96 | S. cerevisiae deletion strains, locus YBR160W, strain CDC28, hits give low values 0.976 | S. cerevisiae deletion strains, locus YDL017W, strain CDC7, hits give low values 0.983 | S. cerevisiae deletion strains, locus YDL028C, strain MPS1, hits give low values 0.963 | [1] 0.972 | S. cerevisiae deletion strains, locus YDL108W, strain KIN28, hits give low values 0.962 | S. cerevisiae deletion strains, locus YDL132W, strain cdc53, hits give low values 0.968 | S. cerevisiae deletion strains, locus YDL214C, strain PRR2, hits give low values 0.906 | S. cerevisiae deletion strains, locus YDR052C, strain DBF4, hits give low values 0.985 | S. cerevisiae deletion strains, locus YDR054C, strain cdc34, hits give low values 0.971 | S. cerevisiae deletion strains, locus YDR226W, strain ADK1, hits give low values 0.971 | S. cerevisiae deletion strains, locus YDR477W, strain SNF1, hits give low values 0.917 | S. cerevisiae deletion strains, locus YER123W, strain YCK3, hits give low values 0.858 | S. cerevisiae deletion strains, locus YER133W, strain GLC7, hits give low values 0.898 | S. cerevisiae deletion strains, locus YFL009W, strain cdc4, hits give low values 0.969 | S. cerevisiae deletion strains, locus YFL029C, strain CAK1, hits give low values 0.969 | S. cerevisiae deletion strains, locus YFR003C, strain YPI1, hits give low values 0.971 | S. cerevisiae deletion strains, locus YFR019W, strain FAB1, hits give low values 0.898 | S. cerevisiae deletion strains, locus YFR028C, strain CDC14, hits give low values 0.974 | S. cerevisiae deletion strains, locus YGR040W, strain KSS1, hits give low values 0.905 | S. cerevisiae deletion strains, locus YGR052W, strain FMP48, hits give low values 0.998 | S. cerevisiae deletion strains, locus YGR092W, strain DBF2, hits give low values 0.913 | [2] 0.931 | S. cerevisiae deletion strains, locus YHR079C, strain IRE1, hits give low values 0.982 | S. cerevisiae deletion strains, locus YHR082C, strain KSP1, hits give low values 0.964 | S. cerevisiae deletion strains, locus YHR205W, strain SCH9, hits give low values 0.943 | S. cerevisiae deletion strains, locus YIL147C, strain SLN1, hits give low values 0.964 | S. cerevisiae deletion strains, locus YJL095W, strain BCK1, hits give low values 0.993 | S. cerevisiae deletion strains, locus YJL128C, strain PBS2, hits give low values 0.95 | S. cerevisiae deletion strains, locus YJL157C, strain FAR1, hits give low values 0.89 | S. cerevisiae deletion strains, locus YJR016C, strain ILV3, hits give low values 0.976 | S. cerevisiae deletion strains, locus YJR066W, strain TOR1 (second series), hits give low values 0.854 | S. cerevisiae deletion strains, locus YJR066W, strain TOR1, hits give low values 0.981 | S. cerevisiae deletion strains, locus YKL048C, strain ELM1, hits give low values 0.944 | S. cerevisiae deletion strains, locus YKL067W, strain YNK1, hits give low values 0.906 | S. cerevisiae deletion strains, locus YKL101W, strain HSL1, hits give low values 0.921 | S. cerevisiae deletion strains, locus YKL193C, strain SDS22, hits give low values 0.968 | S. cerevisiae deletion strains, locus YKL203C, strain TOR2, hits give low values 0.98 | S. cerevisiae deletion strains, locus YLR113W, strain HOG1, hits give low values 0.953 | S. cerevisiae deletion strains, locus YLR133W, strain CKI1, hits give low values 0.944 | S. cerevisiae deletion strains, locus YLR403W, strain SFP1, hits give low values 0.89 | S. cerevisiae deletion strains, locus YML070W, strain DAK1, hits give low values 0.885 | S. cerevisiae deletion strains, locus YMR001C, strain CDC5, hits give low values 0.961 | S. cerevisiae deletion strains, locus YMR205C, strain PFK2 (second series), hits give low values 0.937 | S. cerevisiae deletion strains, locus YMR277W, strain FCP1, hits give low values 0.973 | S. cerevisiae deletion strains, locus YNL006W, strain LST8, hits give low values 0.967 | S. cerevisiae deletion strains, locus YNL020C, strain ARK1, hits give low values 0.927 | S. cerevisiae deletion strains, locus YNL161W, strain CBK1, hits give low values 0.965 | S. cerevisiae deletion strains, locus YNL183C, strain NPR1, hits give low values 1 | S. cerevisiae deletion strains, locus YNL207W, strain RIO2, hits give low values 0.964 | S. cerevisiae deletion strains, locus YNL222W, strain SSU72, hits give low values 0.966 | S. cerevisiae deletion strains, locus YNL307C, strain MCK1 (second series), hits give low values 0.941 | S. cerevisiae deletion strains, locus YOL078W, strain AVO1, hits give low values 0.968 | S. cerevisiae deletion strains, locus YOL136C, strain PFK27, hits give low values 0.907 | S. cerevisiae deletion strains, locus YOR061W, strain CKA2, hits give low values 0.864 | S. cerevisiae deletion strains, locus YOR119C, strain RIO1, hits give low values 0.952 | S. cerevisiae deletion strains, locus YOR231W, strain MKK1, hits give low values 0.95 | S. cerevisiae deletion strains, locus YOR329C, strain SCD5, hits give low values 0.974 | S. cerevisiae deletion strains, locus YPL031C, strain PHO85, hits give low values 0.918 | S. cerevisiae deletion strains, locus YPL153C, strain RAD53, hits give low values 0.914 | S. cerevisiae deletion strains, locus YPL204W, strain HRR25, hits give low values 0.93 | S. cerevisiae deletion strains, locus YPL209C, strain IPL1, hits give low values 0.972 | S. cerevisiae deletion strains, locus YPL256C, strain CLN2, hits give low values 0.998 | S. cerevisiae deletion strains, locus YPR025C, strain CCL1, hits give low values 0.97 | S. cerevisiae deletion strains, locus YPR106W, strain ISR1, hits give low values 0.977 | S. cerevisiae deletion strains, locus YPR111W, strain DBF20, hits give low values 0.988 | S. cerevisiae deletion strains, strain NNK1, hits give low values 0.966 | S. cerevisiae deletion strains, strain TSCII, hits give low values 0.963

Cn1c(=O)c2[nH]c(-c3ccccc3)nc2n(C)c1=O
inactive: [3] 0.995 | S. cerevisiae deletion strains, locus YAL040C, strain CLN3, hits give low values 0.984 | S. cerevisiae deletion strains, locus YCL061C, strain MRC1 (second series), hits give low values 0.983 | [4] 0.975 | S. cerevisiae deletion strains, locus YDR363W, strain ESC2, hits give low values 1.01 | S. cerevisiae deletion strains, locus YER002W, strain NOP16, hits give low values 0.97 | [5] 1 | S. cerevisiae deletion strains, locus YNL175C, strain NOP13, hits give low values 0.986 | S. cerevisiae deletion strains, locus YNL197C, strain WHI3, hits give low values 0.99 | S. cerevisiae deletion strains, locus YNL224C, strain SQS1, hits give low values 0.992 | S. cerevisiae deletion strains, locus YOR083W, strain WHI5 (second series), hits give low values 1 | [6] 0.992

Cn1c(=O)c(-c2ccccc2)c(O)c2ccccc21
inactive: [4] 0.825 | S. cerevisiae deletion strains, locus YEL061C, strain CIN8, hits give low values 0.921 | S. cerevisiae deletion strains, locus YGR229C, strain SMI1, hits give low values 0.953 | S. cerevisiae deletion strains, locus YHR087W, strain rtc3, hits give low values 0.99 | S. cerevisiae deletion strains, locus YKL190W, strain CNB1, hits give low values 0.942 | S. cerevisiae deletion strains, locus YML094W, strain GIM5, hits give low values 0.968 | S. cerevisiae deletion strains, locus YMR307W, strain GAS1, hits give low values 0.767 | S. cerevisiae deletion strains, locus YNL298W, strain CLA4 (second series), hits give low values 0.84 | S. cerevisiae deletion strains, locus YOL006C, strain TOP1, hits give low values 0.881 | S. cerevisiae deletion strains, locus YPL055C, strain LGE1, hits give low values 0.907
active: [3] 0.868 | S. cerevisiae deletion strains, locus YBR229C, strain ROT2, hits give low values 0.887 | [1] 0.636 | [5] 0.871 | [2] 0.533 | S. cerevisiae deletion strains, locus YJL187C, strain SWE1, hits give low values 0.826 | S. cerevisiae deletion strains, locus YJR043C, strain POL32, hits give low values 0.842 | S. cerevisiae deletion strains, locus YJR075W, strain HOC1, hits give low values 0.881 | S. cerevisiae deletion strains, locus YLR039C, strain RIC1, hits give low values 0.75 | S. cerevisiae deletion strains, locus YLR058C, strain SHM2 (second series), hits give low values 0.926 | S. cerevisiae deletion strains, locus YLR085C, strain ARP6, hits give low values 0.438 | S. cerevisiae deletion strains, locus YLR262C, strain YPT6, hits give low values 0.81 | S. cerevisiae deletion strains, locus YMR219W, strain ESC1, hits give low values 0.945 | S. cerevisiae deletion strains, locus YMR263W, strain SAP30, hits give low values 0.898 | S. cerevisiae deletion strains, locus YNL153C, strain GIM3, hits give low values 0.878 | S. cerevisiae deletion strains, locus YNL322C, strain KRE1, hits give low values 0.932 | S. cerevisiae deletion strains, locus YNR030W, strain Alg12, hits give low values 0.837 | [6] 0.816 | S. cerevisiae deletion strains, locus YPR135W, strain CTF4, hits give low values 0.442 | S. cerevisiae strains, strain wild type, hits give low values 0.9
